Experimental findings from the OligoGym collection are described below.
Note: reference of the scale not given here.

One assay has as its target SLC6A17. Description: pooled miR-30 sensor sort-seq; sequence = guide strand. To be noted: shRNA.
TACTGCAGCTTACTGTTCCAGG displayed a sensor-assay potency score (higher = more potent) of -0.506.
TATAGTAGAGTGTCTCTCCTGG displayed a sensor-assay potency score (higher = more potent) of 0.772.
The same measure, in the same setting: the result for AAGAAGAACATGACGGACCAGA reads 0.0729.
Regarding TATATAGTGCCACACACCGATG, the sensor-assay potency score (higher = more potent) is -1.62.
As to TTCTCGACCACACACTTCTCAT, the sensor-assay potency score (higher = more potent) was -1.03.
Sequence TACATCTCCATGTAGTCCTTTG came in with a sensor-assay potency score (higher = more potent) of -1.15.
The same measure, in the same setting: then TTCTTGGTTCCATAAATCCAGG, with -1.41.

The target in the next assay is SLC6A18. The assay is described as above. Conditions: shRNA.
Sequence TTGTAGTACAGGCTGATCAGGA yielded a sensor-assay potency score (higher = more potent) of -0.436.
Turning to TAGAGCTTCTCCTGACGCGAGG, the sensor-assay potency score (higher = more potent) was -1.31.
On to TTGTCGAAAATCTCCAGCCAGT, for which the sensor-assay potency score (higher = more potent) is -1.14.
In turn, TAAACGACACCCACAACCTCGA displayed a sensor-assay potency score (higher = more potent) of -0.526.
In the case of TGAAGTAAATCACCTTCCCTGT, the sensor-assay potency score (higher = more potent) is -0.768.
Consider TGAACAAGTAGATGAGTCCTTT, for which the sensor-assay potency score (higher = more potent) is -0.149.
The sequence ATGGTGTTGTAGTACAGGCTGA returned a sensor-assay potency score (higher = more potent) of -0.98.
With TTGTATCTCAGTGGCTTCCAGA, the sensor-assay potency score (higher = more potent) was -0.724.
Sequence ATTAGTTGCTTTGAACCCCAGG came in with a sensor-assay potency score (higher = more potent) of -0.521.
TTCAGTGTCTGCCGGTACCAGA: the sensor-assay potency score (higher = more potent) was -1.1.
On the same count and under the same terms, then ATTGTCGAAAATCTCCAGCCAG, with -0.569.

Another assay has as its target SLC6A3. The description is as above. To be noted: shRNA.
Sequence TTGGTGAACTTGTTGTAGCTGG had a sensor-assay potency score (higher = more potent) of 0.547.
In turn, TAGATGATGAAGATCAGCCCTG returned a sensor-assay potency score (higher = more potent) of -0.145.
Take TTGTTGGTGAACTTGTTGTAGC: the sensor-assay potency score (higher = more potent) was -0.855.
In the case of TATTGATGTGGCACGCACCTGA, the sensor-assay potency score (higher = more potent) was -0.154.
As for TTCGCAAACATAAAAACTGTTG, the sensor-assay potency score (higher = more potent) was -1.05.
Turning to TTACAGCAACACAAGACACGGC, the sensor-assay potency score (higher = more potent) was found to be 0.179.
Sequence ATCTGCTGGATGTCGTCGCTGA came in with a sensor-assay potency score (higher = more potent) of -0.478.
The sequence TATTCTTGTAAACAAAAACTGC gave a sensor-assay potency score (higher = more potent) of -1.01.
Take TTTTGTAGCACAGGTAGGGGAA: the sensor-assay potency score (higher = more potent) was -0.466.
In the case of TTTTTGTAGCACAGGTAGGGGA, the sensor-assay potency score (higher = more potent) was -0.961.
In the case of TAGCAGTTGTTGGTGAACTTGT, the sensor-assay potency score (higher = more potent) is -0.216.
Regarding TTTCCTGGTGAGACATACCAGG, the sensor-assay potency score (higher = more potent) is -1.03.

The target of another assay is SLC7A11. The description is as above. To be noted: shRNA.
On to TTAATTAGCTGCATAACTCCAG, for which the sensor-assay potency score (higher = more potent) was 0.313.
Consider ATAATTATCAGAATTGCTGTGA, for which the sensor-assay potency score (higher = more potent) amounted to 0.593.
On the same count and under the same terms, then TAATACTTGAATCTCTTCCTGA, with 0.636.
On the same count and under the same terms, then TACTTCTTCAGTAACAAAGTTG, with -0.481; and TTCTTCAGTAACAAAGTTGAGG, with -0.835.
As to TTTAGGACCATCACTACAGTTA, the sensor-assay potency score (higher = more potent) is -0.265.
TTTGTATCGAAGATAAATCAGC gave a sensor-assay potency score (higher = more potent) of -1.16.
Regarding TATATGTGTAATGACCTCCAGA, the sensor-assay potency score (higher = more potent) is -0.907.
In turn, TAATGGACCAAAGACTTCCAAA returned a sensor-assay potency score (higher = more potent) of -1.33.
In turn, TAAAGTTCTGCGTTTGACCTTT returned a sensor-assay potency score (higher = more potent) of 0.169.
